Several values for one entry are separate records, joined by “and”; a condition that tells them apart may be missing. Identical values can stand only once. The source holds several records for some structures; these can differ, active in one and inactive in another. Activity calls are given as the source filed them. The calls were made as follows: active = hit-call score of the fitted dose curve at least 0.9, where 1 is the maximum; inactive = score below 0.9.
Assays:
[1] = ATG_GLI_CIS: Attagene CIS-FACTORIAL HepG2 Assay for human Zinc Finger Protein GLI1 (AID 2282945); settings: HepG2, Attagene cis-factorial reporter mRNA, GLI element; actives raise or lower the signal
How it was run: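 Bidirectional curve fits relative to DMSO, using reporter mRNA levels from RT-PCR plus capillary electrophoresis. Cells were HepG2 transiently carrying cis-regulated reporter constructs, harvested 24 h after dosing.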

[2] = molecular target: Bile acid receptor (Homo sapiens) (UniProt Q96RI1); assay: ATG_IR1_CIS: Attagene CIS-FACTORIAL HepG2 Assay for human Nuclear Receptor Subfamily 1 Group H Member 4 (NR1H4), IR1 submotif (AID 2282946); settings: IR1 reporter transcription, actives raise or lower the signal
How it was run: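 HepG2 cells transiently transfected with multiplexed cis-element reporter units read endogenous transcription factor activity. After 24 h compound exposure, reporter mRNA was quantified by RT-PCR, fluorescent labelling, HpaI digestion and capillary electrophoresis; bidirectional fitting versus DMSO baseline.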

[3] = ATG_GRE_CIS: Attagene CIS-FACTORIAL HepG2 Assay for human Glucocorticoid Response Elements (GRE) (AID 2282947); settings: HepG2 GRE cis-reporter, Attagene multiplex mRNA; actives raise or lower the signal
How it was run: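 Reporter transcripts read by RT-PCR with capillary electrophoresis fluorescence after a 24 h chemical exposure of HepG2 cells transiently transfected with multiple cis-element reporter units. Gain or loss fitted against DMSO.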

[4] = ATG_ISRE_CIS: Attagene CIS-FACTORIAL HepG2 Assay for human Interferon Regulatory Factor 1 (IRF1) binding to an Interferon-Stimulated Response Element (ISRE) (AID 2282948); settings: HepG2 ISRE cis-reporter (Attagene), mRNA transcription readout; actives raise or lower the signal
How it was run: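 Uses HepG2 liver cells transfected with cis-regulated reporters and measures mRNA 24 h post-dosing through RT-PCR, primer-extension labelling and capillary electrophoresis, with DMSO as negative control.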

[5] = ATG_M_32_CIS: Attagene CIS-FACTORIAL HepG2 Assay for M32 Transcription Factor (Internal Marker) (AID 2282949); settings: HepG2 Attagene cis-factorial M32 reporter, mRNA; actives raise or lower the signal;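 also: background control marker of the multiplexed CIS panel rather than a real target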
How it was run: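 HepG2 human liver cells transiently transfected with cis-promoter-driven multiple reporter transcription units, dosed 24 h. Reporter mRNA quantified by RT-PCR, FAM-labelled primer extension, HpaI digest and capillary electrophoresis; bidirectional fit versus DMSO baseline.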

[6] = ATG_M_06_CIS: Attagene CIS-FACTORIAL HepG2 Assay for M06 Transcription Factor (Internal Marker) (AID 2282950); settings: HepG2 Attagene CIS-FACTORIAL M06 internal marker reporter; actives raise or lower the signal
How it was run: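 Measured 24 h post-dosing in transiently transfected HepG2 cells, this internal-marker endpoint reports reporter mRNA via RT-PCR with fluorescent primer extension and capillary electrophoresis. DMSO served as negative control and baseline for bidirectional fitting.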

[7] = molecular target: Hypoxia-inducible factor 1-alpha (Homo sapiens) (UniProt Q16665); assay: ATG_HIF1a_CIS: Attagene CIS-FACTORIAL HepG2 Assay for human Hypoxia Inducible Factor 1 (HIF1A) (AID 2282951); settings: HepG2 Attagene cis-factorial HIF1a reporter transcription; actives raise or lower the signal
How it was run: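 Dosed 24 h, transfected HepG2 cells yielded total RNA whose reporter transcripts were RT-PCR-amplified and sized by capillary electrophoresis using fluorescent labelling; DMSO defined baseline, with gain and loss of signal both fitted.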

[8] = molecular target: Hepatocyte nuclear factor 6 (Homo sapiens) (UniProt Q9UBC0); assay: ATG_HNF6_CIS: Attagene CIS-FACTORIAL HepG2 Assay for human Hepatocyte Nuclear Factor 6 (HNF6) (AID 2282952); settings: HepG2 Attagene cis-factorial HNF6 reporter transcription; actives raise or lower the signal
How it was run: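 Endogenous factor activity read in transiently transfected HepG2 via promoter-regulated reporter transcripts. RNA harvested 24 h post-dosing, reverse-transcribed, PCR-amplified, FAM-labelled, HpaI-digested and resolved by capillary electrophoresis; fitted in both directions against DMSO.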

[9] = molecular target: Heat shock factor protein 1 (Homo sapiens) (UniProt Q00613); assay: ATG_HSE_CIS: Attagene CIS-FACTORIAL HepG2 Assay for human Heat Shock Transcription Factor 1 (HSE) (AID 2282953); settings: HepG2 HSE cis-reporter, Attagene RNA transcription; actives raise or lower the signal
How it was run: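 Reporter mRNA induction in HepG2 is measured 24 h after dosing, using transiently transfected multiplexed cis-regulated reporter units. Signal comes from capillary electrophoresis of labelled RT-PCR products, with DMSO as negative control.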

[10] = ATG_MRE_CIS: Attagene CIS-FACTORIAL HepG2 Assay for human Metal Responsive Element (MRE) (AID 2282954); settings: HepG2 MRE cis-reporter transcription, Attagene multiplex; actives raise or lower the signal
How it was run: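 Endogenous MRE-dependent transcription read as reporter mRNA in transiently transfected human HepG2 cells at 24 h. RNA reverse-transcribed, PCR-amplified, labelled and resolved by capillary electrophoresis; gain or loss relative to DMSO.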

[11] = ATG_PBREM_CIS: Attagene CIS-FACTORIAL HepG2 Assay for human Phenobarbital-responsive Enhancer Module (PBREM) (AID 2282955); settings: HepG2 PBREM cis-reporter, Attagene multiplexed transcription; actives raise or lower the signal
How it was run: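 Transfected liver-derived HepG2 cells exposed 24 h; PBREM reporter transcript quantified via RT-PCR and capillary electrophoresis, with activity in either direction referenced to DMSO.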

[12] = molecular target: Paired box protein Pax-6 (Homo sapiens) (UniProt P26367); assay: ATG_Pax6_CIS: Attagene CIS-FACTORIAL HepG2 Assay for human Paired Box 6 (PAX6) (AID 2282956); settings: HepG2 CIS-FACTORIAL PAX6 reporter transcription, RNA readout; actives raise or lower the signal
How it was run: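 DMSO-referenced bidirectional fits of reporter mRNA fluorescence; HepG2 with transient cis-promoter MRTUs, 24 h post-dose, RT-PCR plus capillary electrophoresis detection.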

[13] = ATG_PXRE_CIS: Attagene CIS-FACTORIAL HepG2 Assay for human Pregnane X Receptor Element (PXRE) (AID 2282957); settings: HepG2 Attagene CIS-FACTORIAL PXRE reporter, mRNA; actives raise or lower the signal
How it was run: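 Reporter transcripts under endogenous PXR-responsive cis-regulation quantified from total RNA of transfected HepG2 cells 24 h post-dosing, via RT-PCR with fluorescent primer extension and capillary electrophoresis. Gain or loss of signal fitted against DMSO baseline.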

[14] = ATG_PPRE_CIS: Attagene CIS-FACTORIAL HepG2 Assay for human Peroxisome Proliferator-activated Response Element (PPRE) (AID 2282958); settings: HepG2 PPRE cis-element reporter, Attagene transcription factor profiling; actives raise or lower the signal
How it was run: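 Measured endpoint: PPRE-controlled reporter mRNA, detected by RT-PCR and capillary electrophoresis fluorescence, from transiently transfected HepG2 cells 24 h after dosing. Curves fitted in both directions using DMSO baseline.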

[15] = ATG_Sox_CIS: Attagene CIS-FACTORIAL HepG2 Assay for human SRY-box transcription factor (SOX) (AID 2282960); settings: HepG2 Attagene cis-factorial SOX reporter, mRNA; actives raise or lower the signal
How it was run: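 Gain- or loss-of-signal endpoint, fitted bidirectionally with DMSO as negative control. Based on reporter mRNA from transfected HepG2 cells harvested 24 h post-treatment and quantified via RT-PCR and capillary electrophoresis.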

[16] = molecular target: Transcription factor Sp1 (Homo sapiens) (UniProt P08047); assay: ATG_Sp1_CIS: Attagene CIS-FACTORIAL HepG2 Assay for human Specificity Protein 1 (Sp1) (AID 2282961); settings: HepG2 Sp1 cis-reporter transcription, actives raise or lower the signal
How it was run: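 Endpoint reflects endogenous Sp1 transcriptional activity, not an exogenous fusion protein: HepG2 cells with transfected cis-regulated reporters, 24 h dosing, RT-PCR/capillary electrophoresis mRNA read-out, DMSO-normalised bidirectional fit.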

[17] = ATG_SREBP_CIS: Attagene CIS-FACTORIAL HepG2 Assay for human Sterol Regulatory Element Binding (SREBP) (AID 2282962); settings: HepG2 Attagene cis-factorial SREBP reporter, mRNA; actives raise or lower the signal
How it was run: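 In this cis-format assay, HepG2 liver cells express reporters controlled by promoter elements responsive to native transcription factors. Exposure lasts 24 h; reporter mRNA fluorescence from capillary electrophoresis gives the signal, fitted bidirectionally against DMSO.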

[18] = ATG_TA_CIS: Attagene CIS-FACTORIAL HepG2 Assay for human TA Basal Promoter (AID 2282964); settings: HepG2 Attagene CIS-factorial TA basal promoter reporter; actives raise or lower the signal
How it was run: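 Cis-factorial format in HepG2: reporters report endogenous factors, not chimeric Gal4 fusions. After 24 h treatment, reporter transcripts were measured by RT-PCR-capillary electrophoresis fluorescence, analysed bidirectionally versus DMSO.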

[19] = ATG_RORE_CIS: Attagene CIS-FACTORIAL HepG2 Assay for human RAR-related Orphan Receptor Element (RORE) (AID 2282959); settings: HepG2 Attagene cis-factorial RORE reporter, mRNA; actives raise or lower the signal
How it was run: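 Transiently transfected HepG2 reporter cells were treated 24 h. Reporter transcripts were detected by RT-PCR and capillary electrophoresis, with bidirectional fitting against DMSO.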

[20] = molecular target: Signal transducer and activator of transcription 3 (Homo sapiens) (UniProt P40763); assay: ATG_STAT3_CIS: Attagene CIS-FACTORIAL HepG2 Assay for human Signal Transducer and Activator of Transcription 3 (STAT3) (AID 2282963); settings: HepG2, Attagene cis-factorial STAT3 reporter transcription; actives raise or lower the signal
How it was run: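 Readout is reporter transcript quantified by RT-PCR and capillary electrophoresis, with 6-FAM primer extension and HpaI digestion. Total RNA is taken 24 h after dosing transiently transfected HepG2 carrying cis-regulated reporter units. Bidirectional fit against DMSO.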

Measured: AC50

Sequence of Heat shock factor protein 1 (Homo sapiens) (Q00613 whole entry, looked up): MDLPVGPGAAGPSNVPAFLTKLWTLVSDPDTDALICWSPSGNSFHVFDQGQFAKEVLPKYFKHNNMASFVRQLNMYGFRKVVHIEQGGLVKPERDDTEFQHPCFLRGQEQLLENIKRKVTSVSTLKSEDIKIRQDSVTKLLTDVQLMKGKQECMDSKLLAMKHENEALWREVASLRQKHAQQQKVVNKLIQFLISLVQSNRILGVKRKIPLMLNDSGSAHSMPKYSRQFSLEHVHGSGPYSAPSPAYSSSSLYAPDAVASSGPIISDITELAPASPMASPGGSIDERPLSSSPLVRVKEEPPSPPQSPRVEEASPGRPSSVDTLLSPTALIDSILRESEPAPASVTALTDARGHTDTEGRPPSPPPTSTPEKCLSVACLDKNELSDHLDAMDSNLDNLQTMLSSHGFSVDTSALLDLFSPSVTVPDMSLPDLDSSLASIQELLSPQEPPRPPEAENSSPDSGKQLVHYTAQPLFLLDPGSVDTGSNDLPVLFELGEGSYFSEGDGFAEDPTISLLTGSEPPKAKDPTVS
Sequence of Bile acid receptor (Homo sapiens) (Q96RI1 whole entry, looked up): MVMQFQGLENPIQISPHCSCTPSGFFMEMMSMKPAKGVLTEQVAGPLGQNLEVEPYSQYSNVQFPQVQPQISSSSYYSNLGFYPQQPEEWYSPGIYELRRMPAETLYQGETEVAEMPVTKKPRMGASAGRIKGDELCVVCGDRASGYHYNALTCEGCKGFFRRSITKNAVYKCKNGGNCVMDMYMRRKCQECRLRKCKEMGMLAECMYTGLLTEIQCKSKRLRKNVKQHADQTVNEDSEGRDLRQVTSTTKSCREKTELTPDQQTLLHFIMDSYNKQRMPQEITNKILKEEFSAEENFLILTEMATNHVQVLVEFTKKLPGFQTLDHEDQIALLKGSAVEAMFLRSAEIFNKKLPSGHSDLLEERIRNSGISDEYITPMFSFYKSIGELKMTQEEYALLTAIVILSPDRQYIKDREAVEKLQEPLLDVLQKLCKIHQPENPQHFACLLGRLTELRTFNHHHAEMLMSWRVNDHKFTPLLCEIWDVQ
Sequence of Hypoxia-inducible factor 1-alpha (Homo sapiens) (Q16665 whole entry, looked up): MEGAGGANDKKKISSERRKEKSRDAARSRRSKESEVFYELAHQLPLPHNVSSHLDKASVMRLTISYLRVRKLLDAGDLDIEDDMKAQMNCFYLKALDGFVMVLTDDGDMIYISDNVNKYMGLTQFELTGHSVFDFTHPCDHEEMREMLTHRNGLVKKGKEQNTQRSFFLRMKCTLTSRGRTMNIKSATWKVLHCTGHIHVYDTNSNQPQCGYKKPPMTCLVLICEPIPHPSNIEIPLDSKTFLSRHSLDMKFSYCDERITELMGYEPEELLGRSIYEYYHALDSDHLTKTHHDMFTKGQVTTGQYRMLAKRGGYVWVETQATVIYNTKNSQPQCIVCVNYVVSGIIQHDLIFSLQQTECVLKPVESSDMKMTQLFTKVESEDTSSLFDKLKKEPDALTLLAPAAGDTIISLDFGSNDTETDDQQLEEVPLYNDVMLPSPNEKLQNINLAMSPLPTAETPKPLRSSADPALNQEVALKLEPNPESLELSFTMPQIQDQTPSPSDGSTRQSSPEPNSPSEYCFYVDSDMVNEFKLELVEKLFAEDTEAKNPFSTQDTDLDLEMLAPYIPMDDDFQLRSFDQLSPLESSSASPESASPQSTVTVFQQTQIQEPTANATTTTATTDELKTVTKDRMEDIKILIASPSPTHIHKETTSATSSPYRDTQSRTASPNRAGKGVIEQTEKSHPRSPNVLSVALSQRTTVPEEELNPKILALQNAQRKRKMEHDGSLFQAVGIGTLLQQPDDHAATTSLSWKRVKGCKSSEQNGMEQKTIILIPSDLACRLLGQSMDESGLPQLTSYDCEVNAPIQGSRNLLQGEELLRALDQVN
Sequence of Hepatocyte nuclear factor 6 (Homo sapiens) (Q9UBC0 whole entry, looked up): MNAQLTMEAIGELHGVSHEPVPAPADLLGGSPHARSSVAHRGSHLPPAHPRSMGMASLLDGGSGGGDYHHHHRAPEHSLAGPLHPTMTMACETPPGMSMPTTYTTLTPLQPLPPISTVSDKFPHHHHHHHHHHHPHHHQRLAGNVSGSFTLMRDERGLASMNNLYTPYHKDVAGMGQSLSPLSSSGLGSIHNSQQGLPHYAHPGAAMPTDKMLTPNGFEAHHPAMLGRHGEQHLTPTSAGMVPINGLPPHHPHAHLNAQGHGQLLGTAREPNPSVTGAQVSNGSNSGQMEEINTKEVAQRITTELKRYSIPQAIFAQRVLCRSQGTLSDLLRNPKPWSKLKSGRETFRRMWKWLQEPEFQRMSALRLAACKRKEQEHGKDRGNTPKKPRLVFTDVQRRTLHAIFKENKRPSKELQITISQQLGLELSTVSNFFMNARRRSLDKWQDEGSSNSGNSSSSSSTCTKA
Sequence of Signal transducer and activator of transcription 3 (Homo sapiens) (P40763 whole entry, looked up): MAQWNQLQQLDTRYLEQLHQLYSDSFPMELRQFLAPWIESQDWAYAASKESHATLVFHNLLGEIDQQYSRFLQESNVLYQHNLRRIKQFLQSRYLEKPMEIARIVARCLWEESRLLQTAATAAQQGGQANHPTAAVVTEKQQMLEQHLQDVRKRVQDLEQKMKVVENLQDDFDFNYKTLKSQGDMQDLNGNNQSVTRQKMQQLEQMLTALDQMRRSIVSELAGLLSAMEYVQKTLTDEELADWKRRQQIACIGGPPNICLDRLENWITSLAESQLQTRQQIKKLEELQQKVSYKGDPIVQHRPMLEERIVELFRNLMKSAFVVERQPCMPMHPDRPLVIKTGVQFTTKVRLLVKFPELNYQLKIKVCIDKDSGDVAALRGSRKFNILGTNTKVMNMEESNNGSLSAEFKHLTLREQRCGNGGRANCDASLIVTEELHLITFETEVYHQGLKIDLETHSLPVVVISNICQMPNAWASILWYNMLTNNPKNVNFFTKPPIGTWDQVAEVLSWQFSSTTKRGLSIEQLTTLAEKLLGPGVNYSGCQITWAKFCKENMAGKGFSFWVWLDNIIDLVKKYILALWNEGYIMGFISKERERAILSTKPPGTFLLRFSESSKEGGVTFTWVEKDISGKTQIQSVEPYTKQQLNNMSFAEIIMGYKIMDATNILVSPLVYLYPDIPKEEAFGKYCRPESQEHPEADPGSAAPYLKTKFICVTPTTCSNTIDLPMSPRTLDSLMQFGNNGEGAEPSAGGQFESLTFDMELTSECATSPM
Sequence of Transcription factor Sp1 (Homo sapiens) (P08047 whole entry, looked up, the tested form may be a part): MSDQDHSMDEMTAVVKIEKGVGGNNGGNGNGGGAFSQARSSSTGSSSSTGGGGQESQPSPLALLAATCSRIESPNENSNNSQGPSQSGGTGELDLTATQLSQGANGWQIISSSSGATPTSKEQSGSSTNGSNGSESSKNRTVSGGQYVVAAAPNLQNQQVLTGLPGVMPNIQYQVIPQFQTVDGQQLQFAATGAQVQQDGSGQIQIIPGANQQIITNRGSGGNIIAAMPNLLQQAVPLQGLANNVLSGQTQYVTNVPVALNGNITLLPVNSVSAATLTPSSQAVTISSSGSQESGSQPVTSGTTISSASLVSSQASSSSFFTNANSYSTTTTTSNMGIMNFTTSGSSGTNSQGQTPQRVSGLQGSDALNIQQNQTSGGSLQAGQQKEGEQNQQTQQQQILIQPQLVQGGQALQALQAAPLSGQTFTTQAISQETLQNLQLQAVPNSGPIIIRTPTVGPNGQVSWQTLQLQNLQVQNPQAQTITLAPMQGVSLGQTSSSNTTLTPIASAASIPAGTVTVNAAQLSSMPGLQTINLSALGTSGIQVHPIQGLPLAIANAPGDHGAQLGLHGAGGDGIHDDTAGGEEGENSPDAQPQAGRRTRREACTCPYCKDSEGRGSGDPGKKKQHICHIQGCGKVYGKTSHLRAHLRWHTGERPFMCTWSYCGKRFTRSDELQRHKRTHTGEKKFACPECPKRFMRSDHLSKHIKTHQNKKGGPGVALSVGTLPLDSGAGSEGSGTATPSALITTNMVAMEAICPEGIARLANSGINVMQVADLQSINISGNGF
Sequence of Paired box protein Pax-6 (Homo sapiens) (P26367 whole entry, looked up): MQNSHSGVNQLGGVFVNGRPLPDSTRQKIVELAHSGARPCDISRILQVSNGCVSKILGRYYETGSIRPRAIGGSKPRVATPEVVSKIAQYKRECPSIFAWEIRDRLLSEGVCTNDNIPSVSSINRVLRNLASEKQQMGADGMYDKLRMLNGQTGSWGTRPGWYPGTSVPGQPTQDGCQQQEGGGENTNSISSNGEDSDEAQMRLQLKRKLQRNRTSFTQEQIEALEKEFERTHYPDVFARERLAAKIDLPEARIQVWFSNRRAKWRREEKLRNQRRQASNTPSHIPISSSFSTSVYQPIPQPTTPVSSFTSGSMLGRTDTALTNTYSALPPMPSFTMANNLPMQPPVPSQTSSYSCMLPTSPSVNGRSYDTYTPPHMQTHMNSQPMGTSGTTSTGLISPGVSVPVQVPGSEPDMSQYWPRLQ

COc1cc(OC)nc(NC(=O)NS(=O)(=O)c2cc(NC=O)ccc2C(=O)N(C)C)n1
active: [13] 17.1 µM
inactive: [1] | [2] | [3] | [4] | [5] | [6] | [7] | [8] | [9] | [10] | [11] | [12] | [14] | [15] | [16] | [17] | [18]

CN1CSC(=S)N(C)C1
inactive: [1] | [2] | [3] | [4] | [5] | [6] | [7] | [8] | [9] | [11] | [12] | [13] | [15] | [17] | [18]
active: [10] 50 µM | [14] 10.3 µM | [16] 50 µM

O=S1OCC2C(CO1)C1(Cl)C(Cl)=C(Cl)C2(Cl)C1(Cl)Cl (stereo not drawn)
active: [13] 1.47 µM
inactive: [1] | [2] | [3] | [4] | [5] | [6] | [7] | [8] | [9] | [10] | [11] | [12] | [19] | [15] | [16] | [17] | [20] | [18]

Oc1cc(Cl)ccc1Oc1ccc(Cl)cc1Cl
inactive: [1] | [2] | [3] | [4] | [5] | [6] | [7] | [8] | [9] | [10] | [11] | [12] | [13] | [14] | [15] | [16] | [17] | [20] | [18]
active: [3] 11.1 µM | [4] 13.5 µM [middle of 4 runs] | [9] 17.4 µM and 9.05 µM | [10] 15.3 µM [middle of 6 runs] | [11] 2.91 µM and 3.38 µM and 17.3 µM | [12] 13.9 µM and 8.6 µM | [13] 2.98 µM [middle of 7 runs] | [15] 11.1 µM and 10.3 µM | [18] 17.4 µM

O=[N+]([O-])/N=C1\NCCN1Cc1ccc(Cl)nc1
active: [13] 30.6 µM
inactive: [1] | [2] | [3] | [4] | [5] | [6] | [7] | [8] | [9] | [10] | [11] | [12] | [15] | [16] | [17] | [18]

CCOc1nc(NC)nc(NC(=O)NS(=O)(=O)c2ccccc2C(=O)OC)n1
inactive: [1] | [2] | [3] | [4] | [5] | [6] | [7] | [8] | [9] | [10] | [11] | [12] | [13] | [14] | [15] | [16] | [17] | [18]
